G9a inh – G9a (human) methyltransferase inhibition; Q96KQ7; G9a H3K9 monomethylation, AlphaScreen, 2 h; Potency, µM (top dose mostly 102 µM), inactives show at the highest dose activity, negative = inhibition, usual class: inhibitors; hit rate 8.8% among 350,000; AID 504332; further: potency means the concentration at half of the fitted maximal effect; on the % scale 0 is the no-effect control and ±100 the full control effect; nearly all actives have a fitted effect of over 75% in size
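AlphaScreen read-out: biotin-H3K9 peptide (500 nM) methylation by 20 nM enzyme with 20 uM SAM, 2 h at room temperature after 15 min compound preincubation; anti-monomethyl H3K9 antibody plus donor/acceptor beads, 10 min dark.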
JMJD2A Tudor inh – JMJD2A Tudor domain (human) inhibition; O75164; AlphaScreen JMJD2A-Tudor / H3K4me3 peptide binding; Potency, µM (highest dose often 114 µM), without a hit: at the highest dose activity change, negative = inhibition, usual class: inhibitors; hit rate 4.4% among 390,000; further: potency means the concentration at half of the fitted maximal effect; on the % scale 0 is the no-effect control and ±100 the full control effect; nearly all actives have a fitted effect of over 50% in size
Target sequence (O75164 whole entry, looked up, the tested form may be a part): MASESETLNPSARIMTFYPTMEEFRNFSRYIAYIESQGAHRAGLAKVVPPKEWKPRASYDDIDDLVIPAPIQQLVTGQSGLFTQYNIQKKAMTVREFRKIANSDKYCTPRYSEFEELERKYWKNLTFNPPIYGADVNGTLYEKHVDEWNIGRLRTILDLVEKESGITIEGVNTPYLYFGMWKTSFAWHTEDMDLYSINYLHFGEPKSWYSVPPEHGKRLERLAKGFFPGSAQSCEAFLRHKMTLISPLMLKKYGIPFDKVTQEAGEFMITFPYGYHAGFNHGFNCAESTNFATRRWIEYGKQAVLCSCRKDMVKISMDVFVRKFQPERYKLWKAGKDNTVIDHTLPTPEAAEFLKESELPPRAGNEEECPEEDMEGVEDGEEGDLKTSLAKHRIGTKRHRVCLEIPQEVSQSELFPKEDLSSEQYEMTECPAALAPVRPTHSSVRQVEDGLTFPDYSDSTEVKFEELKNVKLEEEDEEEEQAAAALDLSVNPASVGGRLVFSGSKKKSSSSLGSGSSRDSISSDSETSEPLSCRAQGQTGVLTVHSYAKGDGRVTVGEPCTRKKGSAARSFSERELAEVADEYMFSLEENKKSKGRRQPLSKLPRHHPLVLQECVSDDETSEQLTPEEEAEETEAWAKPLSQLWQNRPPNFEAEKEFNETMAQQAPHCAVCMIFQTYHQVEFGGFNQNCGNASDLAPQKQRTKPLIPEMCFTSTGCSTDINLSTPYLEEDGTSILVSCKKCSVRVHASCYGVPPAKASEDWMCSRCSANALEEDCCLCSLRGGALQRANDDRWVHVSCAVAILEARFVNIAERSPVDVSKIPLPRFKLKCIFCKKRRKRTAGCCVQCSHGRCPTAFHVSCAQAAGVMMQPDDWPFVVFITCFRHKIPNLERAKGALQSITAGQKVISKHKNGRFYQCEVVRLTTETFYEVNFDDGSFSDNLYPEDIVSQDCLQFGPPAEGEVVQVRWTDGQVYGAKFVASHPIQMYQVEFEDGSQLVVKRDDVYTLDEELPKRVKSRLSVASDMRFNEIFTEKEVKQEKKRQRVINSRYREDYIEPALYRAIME
CtBP-E1A inh – blocks the CtBP interaction with E1A. hit rate 0.49% among 340,000. activity change, % (no concentration beside the values). AlphaScreen GST-E1A/His-CtBP binding, 1536-well; active compounds read low; in the data active means activity change below about -65%; inconclusive means mostly about -30% to -63%; further: on the % scale 0 is the no-effect control and ±100 the full control effect
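AlphaScreen with 125 nM GST-E1A and 125 nM His-CtBP (5X stocks) in Tris pH 8.0, 300 mM NaCl, BSA, Tween 20, TCEP. Compounds preincubated 2 h at 37 deg C, then glutathione donor/nickel acceptor beads added for 1 h at 37 deg C in dark.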
Six1-Eya2 inh – inhibitors of human Six1/Eya2 interaction; Q15475+O00167; AlphaScreen GST-Six1/His-Eya2 binding, biochemical; active compounds read low; hit rate 0.56% among 360,000; activity change, % (concentration not given with the values); in the data active means activity change below about -65%; inconclusive means mostly about -30% to -63%; further: on the % scale 0 is the no-effect control and ±100 the full control effect
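GST-Six1 + His-Eya2 (5X stock: 250/500 nM); Tris pH 8.0, 300 mM NaCl, 0.05% BSA, 0.02% Tween 20; GSH donor/Ni acceptor beads; 1 h 37 °C dark; AlphaScreen readout.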
BAZ2B inh – BAZ2B (human) inhibition; AID 504333; hit rate 4.4% among 360,000; Potency, µM (doses to about 114 µM), for inactives: at the top dose activity change, negative = inhibition, hits mostly inhibitors; AlphaScreen BAZ2B-H3K14Ac peptide displacement; further: potency means the concentration at half of the fitted maximal effect; on the % scale 0 is the no-effect control and ±100 the full control effect; nearly all actives have a fitted effect of over 60% in size
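Multi-concentration screen (max 110 uM) measuring displacement of acetylated histone H3 peptide from BAZ2B by AlphaScreen, using 50 nM protein, 50 nM peptide and 10 ug/mL streptavidin donor plus Ni-chelate acceptor beads.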
HP1b chromo inh – inhibitors of HP1-beta chromodomain binding to methylated histone tails. AID 540317. P83916. AlphaScreen HP1-beta / biotin-H3K9me3 peptide binding. hit rate 0.56% among 390,000. Potency, µM (top dose mostly 114 µM), for inactives: at the highest dose activity change, negative = inhibition, usual class: inhibitors; further: potency means the concentration at half of the fitted maximal effect; nearly all actives have a fitted effect of over 70% in size
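HP1-beta protein (50 nM final) preincubated 30 min at room temperature with biotinylated H3(1-18)K9me3 peptide (50 nM) in PBS pH 7.4, 0.01% Tween-20, then compound added for 30 min. AlphaScreen streptavidin donor/nickel chelate acceptor beads (10 ug/mL final), 30 min dark, luminescence read.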
* = called active by the depositor; [ ] = remark or other dose. An excerpt weighted towards active compounds, which were near 10% of everything screened. Unless noted, the call rests on the fitted dose curve; in most records, active means well fitted inhibition curve with a large enough effect; inconclusive means small, poorly fitted or top-dose-only effect; inactive means no such curve, though single readings can be large or run the other way.

What do the screens show for `O=C(O)/C=C/C(=O)Nc1ccc(-n2nccc2C(F)(F)F)cc1`?
G9a inh: inconclusive; JMJD2A Tudor inh: -4%; CtBP-E1A inh: 5; Six1-Eya2 inh: 12; BAZ2B inh: 2%; HP1b chromo inh: 18%

What do the screens show for `Cc1cc(C)cc(N2C(=O)CC(Sc3nnnn3-c3ccccc3)C2=O)c1` (stereo unspecified)?
G9a inh: -39%[0.501 µM]; JMJD2A Tudor inh: -15%; CtBP-E1A inh: -13; Six1-Eya2 inh: -7; BAZ2B inh: inconclusive; HP1b chromo inh: 19%

How did CN(C(=O)CSc1n[nH]c(N)n1)C1CCCCC1 do in these assays?
JMJD2A Tudor inh: -18%; CtBP-E1A inh: -2; Six1-Eya2 inh: 5; HP1b chromo inh: 8%

How did Cc1cc(OC(=O)c2ccc(S(=O)(=O)N3CCOCC3)cc2)c([N+](=O)[O-])c(=O)[nH]1 do in these assays?
G9a inh: 56µM*; JMJD2A Tudor inh: -16%; CtBP-E1A inh: 4; Six1-Eya2 inh: 7; BAZ2B inh: inconclusive; HP1b chromo inh: 36%

Results for O=S(=O)(c1ccc2c(c1)OCCO2)N1CCN(S(=O)(=O)c2ccc(F)cc2F)CC1 ?
JMJD2A Tudor inh: -20%

How did CCCN1C(=O)/C(=C/c2ccc(N3CCCC3)c(C)c2)NC1=S do in these assays?
G9a inh: -48%[0.0925 µM]; JMJD2A Tudor inh: 35µM*; CtBP-E1A inh: -19; Six1-Eya2 inh: -16; BAZ2B inh: 35µM*; HP1b chromo inh: inconclusive

Results for CCCc1cc(-c2n[nH]c(=S)n2CC)cs1 ?
G9a inh: inconclusive; JMJD2A Tudor inh: 3.5µM*; CtBP-E1A inh: 15; Six1-Eya2 inh: -6; BAZ2B inh: -37%; HP1b chromo inh: -20%

How did CCOc1ccc(OCCN2CCCCC2)cc1 do in these assays?
G9a inh: 7.9µM*; JMJD2A Tudor inh: 10µM*; CtBP-E1A inh: 2; Six1-Eya2 inh: 0; BAZ2B inh: 56µM*; HP1b chromo inh: -11%

What do the screens show for `CCOC(=O)c1c(-c2ccc(OC)cc2)csc1NC(=O)CCN1CCOCC1`?
G9a inh: 3.5µM*; JMJD2A Tudor inh: 20µM*; CtBP-E1A inh: -7; Six1-Eya2 inh: -30; BAZ2B inh: 22µM*; HP1b chromo inh: inconclusive

Results for COCCCN=Cc1c(C)[nH]n(-c2ccc(Br)cc2Br)c1=O ?
G9a inh: 50µM*; JMJD2A Tudor inh: -16%; CtBP-E1A inh: -5; Six1-Eya2 inh: -6; HP1b chromo inh: -5%

How did CC(C)C[C@@H](CNCC(=O)[C@H](Cc1ccccc1)NC(=O)c1[nH]cnc1C(=O)N[C@H](CN)CC(C)C)NC(=O)c1nc[nH]c1C(=O)N[C@@H](CC(=O)O)C(=O)O do in these assays?
JMJD2A Tudor inh: 28µM*; CtBP-E1A inh: -18; Six1-Eya2 inh: -22; HP1b chromo inh: 37%

How did COc1cc(C(c2c(C)[nH][nH]c2=O)c2c(C)[nH][nH]c2=O)ccc1OS(=O)(=O)c1ccccc1 do in these assays?
G9a inh: 22µM*; JMJD2A Tudor inh: -32%; CtBP-E1A inh: -21; Six1-Eya2 inh: -8; BAZ2B inh: -26%; HP1b chromo inh: 10%

What do the screens show for `Cc1occc1-c1nnc(SCC(=O)O)n1-c1ccccc1`?
G9a inh: -4%[59 µM]; JMJD2A Tudor inh: 0%; Six1-Eya2 inh: -1; BAZ2B inh: -3%; HP1b chromo inh: 16%[57 µM]

What do the screens show for `Cn1cc([N+](=O)[O-])c(C(=O)NNC(=O)c2ccc([N+](=O)[O-])cc2)n1`?
G9a inh: 45µM*; JMJD2A Tudor inh: inconclusive; Six1-Eya2 inh: -2; BAZ2B inh: -11%; HP1b chromo inh: inconclusive

What do the screens show for `O=[N+]([O-])c1cc(N=Nc2ccc3ccccc3c2)ccc1O`?
G9a inh: 3.2µM*; JMJD2A Tudor inh: inconclusive; Six1-Eya2 inh: -1; BAZ2B inh: inconclusive; HP1b chromo inh: -17%

Results for CCNC(=S)/C(=C(/[O-])c1ccc([N+](=O)[O-])cc1)[n+]1ccccc1 ?
JMJD2A Tudor inh: -29%; CtBP-E1A inh: 2; Six1-Eya2 inh: 5; BAZ2B inh: -12%; HP1b chromo inh: 4%

How did Cc1ccc(-c2nc3c(c(=O)[nH]c(=O)n3Cc3ccccc3)n2C)s1 do in these assays?
G9a inh: 32%[59 µM]; BAZ2B inh: -1%

Results for CS(=O)(=O)c1ccc(C(=O)OCC(=O)N2CCc3ccccc32)cc1[N+](=O)[O-] ?
JMJD2A Tudor inh: -30%; HP1b chromo inh: 14%

What do the screens show for `CCN1CCN(c2cc(C)c3cc(NC(=S)N(C)Cc4ccccc4)ccc3n2)CC1`?
G9a inh: inconclusive; JMJD2A Tudor inh: inconclusive; CtBP-E1A inh: -11; Six1-Eya2 inh: -9; BAZ2B inh: -33%; HP1b chromo inh: 13%

Results for C=CCOc1c(Br)cc(/C=N/n2c(CC)n[nH]c2=S)cc1Br ?
G9a inh: inconclusive; JMJD2A Tudor inh: inconclusive; CtBP-E1A inh: -5; Six1-Eya2 inh: -10; BAZ2B inh: -3%; HP1b chromo inh: 16%

What do the screens show for `COC(=O)Cn1c2ccc(F)cc2c2nc(C)sc21`?
G9a inh: 45µM*; JMJD2A Tudor inh: -1%; CtBP-E1A inh: 4; Six1-Eya2 inh: -1; BAZ2B inh: -28%; HP1b chromo inh: 25%

Results for Cc1cc(C)c2nc(C(F)(F)F)nc(NCCCN3CCOCC3)c2c1 ?
G9a inh: 8%; JMJD2A Tudor inh: -13%; CtBP-E1A inh: -9; Six1-Eya2 inh: -4; BAZ2B inh: 6%; HP1b chromo inh: 1%

How did Cc1cc(Cl)c(OCCN2C(=O)NC(C)(C)C2=O)c(Br)c1 do in these assays?
G9a inh: -1%; JMJD2A Tudor inh: 9%; CtBP-E1A inh: 1; Six1-Eya2 inh: -1; BAZ2B inh: 1%; HP1b chromo inh: 30%

Results for COc1cc(NC(=O)C2C3C=CC(C3)C2C(=O)O)c(OC)cc1Cl (stereo unspecified) ?
G9a inh: 11µM*; JMJD2A Tudor inh: -18%; CtBP-E1A inh: 3; Six1-Eya2 inh: 1; BAZ2B inh: 0%; HP1b chromo inh: 19%

How did Cc1ccc(NC(=O)COc2coc(CN3CCc4ccccc43)cc2=O)cc1Cl do in these assays?
G9a inh: -26%; JMJD2A Tudor inh: 45µM*; CtBP-E1A inh: -1; Six1-Eya2 inh: 1; BAZ2B inh: 50µM*; HP1b chromo inh: -35%

Results for CC(NC(=O)c1cccs1)c1ccc(Br)cc1 (stereo unspecified) ?
JMJD2A Tudor inh: inconclusive; CtBP-E1A inh: 3; Six1-Eya2 inh: -3; HP1b chromo inh: 4%

Assay outcomes as filed in PubChem BioAssay.
